From PubChem BioAssay
CDK5 p35 inh: blocks human CDK5/p35 kinase activity; Q00535+Q15078; Recombinant CDK5/p35, ADP-Glo luminescence, 60 min; inhibition, % at 10 µM; 330,000 compounds, 0.01% hits; AID 488839;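 active means highest replicate inhibition of at least 50% and at least 75% of replicates reaching 50%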;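 further: plate controls were DMSO neutral control for no effect and GW8510 at 10 µM for full effect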
CASP6 VEID inh: inhibitors of human caspase-6 | inhibition, % at 12.5 µM | 350,000 compounds, 0.53% hits | purified caspase-6, Z-VEID-R110 cleavage fluorescence | AID 686996 | P55212;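 active means mean inhibition across replicates at least about 35%, with every replicate also reaching that limit, limit read from the data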;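 further: 0% = median of neutral control wells and 100% = no fluorescence left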
N-glyco inh: blocks N-linked glycosylation in D54 reporter cells; D54 ERlucT glycosylation luciferase reporter, 24 h; percent of 100 nM tunicamycin response; reporter increase, % at 12.5 µM; 360,000 compounds, 0.23% hits;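 active means mean luciferase reporter signal, scaled so untreated is 0 and the glycosylation-blocking control 100, at or above a set limit in every replicate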;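 further: luciferase carries N-glycosylation sites so blocking glycosylation raises the light; 0% = median of neutral control wells and 100% = median of 100 nM tunicamycin wells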
ALR inh: human ALR oxidase inhibition via reduced H2O2 | 290,000 compounds, 3.8% hits | inhibition, % (concentration not given with the values) | purified ALR, DTT oxidation, H2O2 HRP-luminol luminescence | P55789;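 active means mean replicate inhibition above about 79%, with every replicate also reaching it, limit read from the data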
SUMO Mot1 rescue: blocks SUMOylation pathway, rescuing yeast Mot1-301 growth. S. cerevisiae Mot1-301 growth rescue, ATP luminescence, 38.5C; percent above DMSO median, 100 means doubled. growth rescue, % at 18.8 µM. 320,000 compounds, 1% hits. AID 2716;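 active means every valid replicate shows activation above 250% relative to neutral control wells; inactive means the rest, any valid replicate at or below 250%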;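 further: OY570 slx delta 5 strain wells were the positive control but not used for scaling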
NSD2 inh: NSD2 (human) methyltransferase inhibition. inhibition, % at 12.5 µM. 310,000 compounds, 0.54% hits. NSD2 peptide methylation, AlphaScreen, 120 min. AID 743445; in the data active means inhibition above about 50%
Target sequence (O96028 whole entry, looked up): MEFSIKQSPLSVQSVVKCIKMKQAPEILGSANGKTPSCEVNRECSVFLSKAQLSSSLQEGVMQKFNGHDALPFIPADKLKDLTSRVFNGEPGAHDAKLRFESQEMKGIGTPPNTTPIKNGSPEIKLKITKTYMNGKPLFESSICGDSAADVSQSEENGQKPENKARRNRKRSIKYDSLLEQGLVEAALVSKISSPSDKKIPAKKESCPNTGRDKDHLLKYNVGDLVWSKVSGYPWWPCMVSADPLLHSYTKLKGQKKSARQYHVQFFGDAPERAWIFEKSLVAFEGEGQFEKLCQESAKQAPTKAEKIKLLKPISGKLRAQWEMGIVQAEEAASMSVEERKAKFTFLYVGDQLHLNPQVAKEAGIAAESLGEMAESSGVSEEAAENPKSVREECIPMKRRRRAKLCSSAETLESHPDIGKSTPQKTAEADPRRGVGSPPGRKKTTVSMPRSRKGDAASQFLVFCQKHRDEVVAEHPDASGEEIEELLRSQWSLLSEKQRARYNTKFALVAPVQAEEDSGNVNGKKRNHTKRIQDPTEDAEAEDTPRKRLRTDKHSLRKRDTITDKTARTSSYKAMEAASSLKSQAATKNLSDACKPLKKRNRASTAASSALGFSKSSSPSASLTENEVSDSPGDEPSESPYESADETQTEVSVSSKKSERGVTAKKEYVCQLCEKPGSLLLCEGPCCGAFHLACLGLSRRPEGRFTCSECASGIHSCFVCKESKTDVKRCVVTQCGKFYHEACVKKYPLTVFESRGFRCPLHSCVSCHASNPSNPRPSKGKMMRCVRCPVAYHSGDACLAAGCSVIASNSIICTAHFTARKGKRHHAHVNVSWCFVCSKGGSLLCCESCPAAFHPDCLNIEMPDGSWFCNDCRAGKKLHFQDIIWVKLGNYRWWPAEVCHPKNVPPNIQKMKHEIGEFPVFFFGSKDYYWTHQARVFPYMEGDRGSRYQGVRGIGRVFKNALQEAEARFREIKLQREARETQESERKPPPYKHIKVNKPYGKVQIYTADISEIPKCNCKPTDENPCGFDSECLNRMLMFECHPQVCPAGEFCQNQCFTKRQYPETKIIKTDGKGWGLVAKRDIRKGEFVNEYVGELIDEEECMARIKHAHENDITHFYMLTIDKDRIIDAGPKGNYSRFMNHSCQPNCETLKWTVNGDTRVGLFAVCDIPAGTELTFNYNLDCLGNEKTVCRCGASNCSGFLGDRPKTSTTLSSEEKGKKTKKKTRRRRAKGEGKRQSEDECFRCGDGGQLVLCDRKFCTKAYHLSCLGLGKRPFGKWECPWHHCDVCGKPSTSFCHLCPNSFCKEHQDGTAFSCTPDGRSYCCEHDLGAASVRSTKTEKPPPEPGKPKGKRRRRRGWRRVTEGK
Yeast Mot1 SUMO: SUMO pathway inhibitors in yeast Mot1-301 growth; shares compounds with SUMO Mot1 rescue; S. cerevisiae Mot1-301 galactose growth, ATP luminescence, 24 h; -100 = growth of slx-deleted rescue strain; growth activity, percent, % at 42 µM; 2,300 tested, under 10 active; AID 493004;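 active means Signal drops as the depositor expects, and the fitted half-maximal dose is no more than ten times the top valid tested dose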;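 further: more negative values mean stronger growth rescue toward the control strain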
Numbers without * were called inactive; . = no result given; + = active, no number; ! = not active in a repeat. Shown are actives, neighbours in structure and some others; about 3.9% of the full set was active somewhere.

SMILES | CDK5 p35 inh | CASP6 VEID inh | N-glyco inh | ALR inh | SUMO Mot1 rescue | NSD2 inh | others
O=C(NC[C@H]1CC[C@H]2[C@H](CN2Cc2cccnc2)O1)C1CC1 | . | 1 | . | . | . | .
CN1CCN(c2ccc([N+](=O)[O-])c(N)c2)CC1 | 1 | . | 3 | -3 | -2 | 5
CCN1/C(=C\C=C\C2=[N+](CC)c3ccccc3C2(C)C)C(C)(C)c2ccccc21 | 24 | . | -7 | 88* | 15 | .
Cc1cnc(-n2c(=S)[nH]c3ccccc3c2=O)s1 | 0 | 11 | 2 | 97* | -9 | -1
CCOP(=O)(Cc1cc(C(=O)CC)c(C)o1)OCC | . | -2 | 0 | 3 | 658* | 0 | Yeast Mot1 SUMO=0
O=c1[nH]c(=O)n(Cc2ccc(F)cc2)c(O)c1C=Nc1ccc(Cl)cc1 | -7 | -5 | 2 | -6 | -12 | 2
COCCNC(=O)Cn1cc(/C=C2\C(=O)NC(=O)N(c3cccc(C)c3C)C2=O)c2ccccc21 | -1 | 2 | 5 | 92* | -3 | 6
Oc1ccccc1/C=N/NP(=S)(c1ccccc1)c1ccccc1 | -10 | -6 | -1 | -1 | -14 | 3
Oc1ccc(/C=N/NP(=S)(c2ccccc2)c2ccccc2)c(O)c1O | -4 | . | 0 | 99* | 28 | 26
CN1Cc2cccnc2N(C)Cc2cc(Cl)ccc21 | 1 | -1 | -3 | 99* | -26 | 8
C[C@@H]1CN([C@H](C)CO)C(=O)c2c(c3ccccc3n2C)-c2ccccc2CO[C@H]1CN(C)C(=O)Oc1ccccc1 | . | 1 | . | . | . | .
COC(=O)[C@H]1[C@H](CO)[C@H]2Cn3c(ccc(C4=CCCCC4)c3=O)[C@@H]1N2Cc1cccnc1 | . | -3 | . | . | . | .
CN1C(=O)NC(=O)C(N=Nc2ccc(Cl)cc2)C1=O (stereo unspecified) | 1 | 47* | 5 | . | . | 4
Cc1cc(C)n(-c2ccc(NN=C(C#N)C#N)cc2)n1 | -1 | 2 | 0 | 98* | 0 | 8
Cc1[nH]c2ccccc2c1C1=CCNCC1 | -1 | -27 | 0 | 94* | 8 | .
Cc1ccsc1-c1nc(CSCC(=O)N2CCC3(CC2)OCCO3)c(C)o1 | 1 | . | -1 | 99* | -12 | 0
Cc1nn(Cc2ccccc2)c(C)c1C(=O)NCc1ccccc1 | 0 | -2 | 0 | -1 | -1 | 3
O=C(O)[C@H]1[C@H](CO)[C@H]2Cn3c(ccc(-c4ccccc4F)c3=O)[C@@H]1N2C(=O)Nc1ccccc1 | . | -3 | . | . | . | .
O=C(Cc1ccccc1)N1CCCCN2[C@H](C1)[C@@H](c1ccc(C#Cc3ccccc3)cc1)[C@@H]2CO | . | 1 | . | . | . | .
O=Cc1cn(Cc2ccccc2F)c2ccccc12 | -1 | 2 | -15 | -4 | + | 13 | Yeast Mot1 SUMO=0
CCN(CC)c1ccc(N=Cc2c(O)n(-c3ccccc3C)c(=O)[nH]c2=O)cc1 | -5 | . | 7 | 98* | -15 | 1
CC12CC[C@H]3[C@@H](CCC4(O)C[C@H](O)CCC34/C=N/NC(=O)c3ccccc3O)C1(O)CCC2C1=CC(=O)OC1 (stereo partly specified) | -1 | 16 | 32* | 2 | -7 | -1
CCOP(=O)(Cc1ccc(C(=O)CC)o1)OCC | 1 | 0 | 1 | -2 | -7 | 0
COc1ccc(OC(=O)N(C)C[C@H]2OCc3ccccc3-c3c(n(C)c4ccccc34)C(=O)N([C@@H](C)CO)C[C@H]2C)cc1 | . | 5 | . | . | . | .
COc1ccccc1N1CCN(Cc2ccccc2Cl)CC1 | 0 | . | 0 | . | -12 | 2
SMILES | CDK5 p35 inh | CASP6 VEID inh | N-glyco inh | ALR inh | SUMO Mot1 rescue | NSD2 inh | others
C[C@H]1CN([C@@H](C)CO)C(=O)c2c(c3ccccc3n2C)-c2ccccc2CO[C@@H]1CN(C)C(=O)Oc1ccccc1 | . | 2 | . | . | . | .
CN1C(=O)NC(=O)[C@]2(Cc3ccccc3N3CCN(c4ccccc4)CC32)C1=O (stereo partly specified) | -1 | . | -2 | 20 | 663* | 5 | Yeast Mot1 SUMO=1
CC(C)CC#Cc1ccc([C@@H]2[C@H](CO)N3CCCCN(C(=O)Cc4ccccn4)C[C@@H]23)cc1 | . | -6 | . | . | . | .
CN1C(=O)C(=Cc2ccc(N3CCCCC3)o2)C(=O)N(C)C1=S | 1 | . | 2 | 1 | 848* | 3 | Yeast Mot1 SUMO=0
COc1ccc(-c2ccc([C@H]3[C@H]4CN(C(=O)Cc5ccccc5)CCCCN4[C@H]3CO)cc2)cc1 | . | -4 | . | . | . | .
O=c1[nH]c(=S)n(CCC2=CCCCC2)c(O)c1C=NC1CCN(Cc2ccccc2)CC1 | -1 | . | -3 | 9 | 9 | 0
O=C1NC(=O)N(Cc2ccco2)C(=O)/C1=C\c1cccn1CCOc1ccc(Cl)cc1 | 0 | 68* | 3 | 53 | . | 19
O=C1NC(=O)N(c2ccccc2)C(=O)/C1=C/c1ccc(Sc2ccccc2)o1 | 0 | . | 1 | 97* | 3 | .
CN(C)[C@@H]1C(=O)C(C(N)=O)=C(O)[C@@]2(O)C(=O)C3=C(O)c4c(O)cccc4[C@@](C)(O)C3C[C@@H]12 (stereo partly specified) | 3 | 55* | 1 | -1 | 0 | .
Cc1ccccc1NC1=NCCCS1 | 1 | . | 2 | 2 | 469* | -1 | Yeast Mot1 SUMO=0
COC(=O)[C@@H]1[C@@H](CO)[C@@H]2Cn3c(ccc(/C=C/c4ccccc4)c3=O)[C@H]1N2CC1CCCC1 | . | -3 | . | . | . | .
Nc1ccc(Br)cc1 | 1 | -4 | 0 | . | . | 0
CCN(CC)c1ccc(N=Cc2c(O)n(Cc3ccccc3)c(=O)[nH]c2=O)cc1 | 0 | . | 8 | -8 | 385*! | 15 | Yeast Mot1 SUMO=0
CCN(CC)c1ccc(N=Cc2c(O)n(-c3ccccc3)c(=O)[nH]c2=O)cc1 | 1 | -1 | 5 | 81* | -25 | 24
CCCCCCC(=O)N/N=C/c1c(O)n(C2CC2)c(=S)[nH]c1=O | 0 | -3 | 2 | 5 | 3 | -1
CCN(CC)c1ccc(C=C2C(=O)N(C)C(=S)N(C)C2=O)o1 | 1 | 3 | 3 | 0 | -18 | 5
COc1ccc(N2C(=O)/C(=C/c3ccc(N(C)C)o3)C(=O)NC2=S)cc1 | -1 | 11 | -6 | 10 | -19 | .
COC(=O)[C@@H]1[C@@H](CO)[C@@H]2Cn3c(ccc(C4=CCCCC4)c3=O)[C@H]1N2CC1CCCC1 | . | -2 | . | . | . | .
CCC(C)N1C(=O)NC(=O)C2(Cc3c(ccc4ccccc34)N(C)C2)C1=O (stereo unspecified) | . | . | -2 | 93* | 17 | 9
CN1[C@@H]2Cn3c(cccc3=O)[C@H]1[C@@H](C(=O)NCC1CC1)[C@@H]2CO | . | 0 | . | . | . | .
COC(=O)[C@H]1[C@H](CO)[C@H]2Cn3c(ccc(/C=C/c4ccccc4)c3=O)[C@@H]1N2C(=O)C1CCC1 | . | 1 | . | . | . | .
CCN(CC)c1ccc(/C=C/[N+](=O)[O-])cc1 | -9 | -21 | 8 | 99* | 153 | 7
Fc1ccc2c(c1)nnn2C1CCN(Cc2nnnn2C2CCCCC2)CC1 | 0 | . | -3 | 11 | 733* | . | Yeast Mot1 SUMO=0
COc1cc2c(cc1OC)-c1c(OC)c(OC)cc3c1C(C2)N(C)CC3 (stereo unspecified) | -1 | 69* | -1 | -9 | -13 | .
Clc1ccccc1CN1CCN(c2cccc3[nH]ccc23)CC1 | 0 | . | 1 | 97* | 6 | .
